For assay [1], the target named is Thyroid hormone receptor beta (Homo sapiens) (UniProt P10828). As to the kind of experiment: qHTS assay for small molecule antagonists of thyroid hormone receptor beta signaling (AID 588547; active = well fitted inhibition curve with a large enough effect in the signal ratio, with a control signal flat, not every such curve was filed as active; the % refers to the signal ratio;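 note: cells stimulated with 0.4 nM T3 agonist during compound exposure; series mostly up to about 77 µM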). The conditions noted are these: TR-UAS-bla HEK293, beta-lactamase ratio, antagonist mode, 18 h. A digest of the protocol: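 Inhibition of T3-driven (0.4nM final) beta-lactamase reporter activity was measured over 0.59 nM to 92 uM compound after 18 h at 37 C. The cells were GripTite HEK293 TR-UAS-bla in charcoal/dextran-stripped serum, with CCF4 ratio read-out and IC50 from Hill fits.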

In assay [2] the target is Voltage-gated inwardly rectifying potassium channel KCNH2 (Homo sapiens) (UniProt Q12809). As to the kind of experiment: qHTS Assay for Small Molecule Inhibitors of the Human hERG Channel Activity (AID 588834).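 Note: top concentration of the series differs between compounds; lower thallium flux fluorescence means stronger hERG block; nearly all actives have a fitted effect of over 50% in size.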 A digest of the protocol: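 hERG-BacMam U2OS, 2000 cells/well; 0.7X FluxOR loading 1 hr RT dark; cpd ~10 min 37 °C; stim buffer; FDSS fluorescence 2 min @ 1 s; AC50 Hill fit.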
Background: qHTS replaces the single test concentration by a dilution series.

Assay [3] has as its target Luciferin 4-monooxygenase (Photinus pyralis) (UniProt P08659). As to the kind of experiment: Biochemical firefly luciferase enzyme assay for NPC (AID 624030).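 Note: purified P. pyralis luciferase at 10 nM with luciferin and ATP substrate; series mostly up to about 59 µM; nearly all actives have a fitted effect of over 70% in size.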 A digest of the protocol:
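Direct inhibition of firefly luciferase enzyme (10 nM final, 50 mM Tris Acetate) assessed by luminescence within 5 minutes. Percent activity scaled between DMSO and PTC124 positive control, with concentration-effect curves classified by fit quality and response.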

Assay [4] in a line: qHTS assay for small molecule agonists of the antioxidant response element (ARE) signaling pathway (AID 651741; active = well fitted activation curve with a large enough effect in the signal ratio; the % refers to the signal ratio). The essentials: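 Quantitative HTS in HepG2 cells stably expressing an ARE-beta-lactamase reporter; 16 h compound exposure at 37 C, followed by 2 h room-temperature incubation with LiveBLAzer B/G FRET substrate and fluorescence measurement.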
The nature of assay [5]: qHTS assay for small molecule activators of the p53 signaling pathway (AID 651743; active = well fitted activation curve with a large enough effect in the signal ratio, not every such curve was filed as active; the % refers to the signal ratio; note: series mostly up to about 92 µM). The conditions noted are these: HCT-116 p53RE-bla, beta-lactamase FRET ratio, 16 h; hits give high values. The essentials:
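Read-out is fluorescence intensity from the LiveBLAzer B/G FRET substrate, added for 2 hours at room temperature after HCT-116 p53RE-bla cells had been incubated with compounds for 16 hours at 37 C.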

The nature of assay [6]: qHTS assay for small molecule activators of the nuclear factor-kappa B (NF-kB) signaling pathway (AID 651749; active = well fitted activation curve with a large enough effect in the signal ratio; the % refers to the signal ratio; note: series mostly up to about 77 µM). The note with it: NF-kB-bla ME-180 cells, beta-lactamase FRET ratio, 16 h; hits give high values. A digest of the protocol: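 Readout: beta-lactamase reporter driven by an NF-kB response element, detected fluorescently as loss of FRET. Cells were the ME-180 line, treated 16 hr at 37C with pin-transferred compound.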

Assay [7] deals with Tumor necrosis factor (Homo sapiens) (UniProt P01375). As to the kind of experiment: qHTS assay to identify small molecules that stimulate Tumor Necrosis Factor-alpha (TNF-alpha) secretion (AID 651757; active = well fitted curve in the direction sought with a large enough effect in the signal ratio; the % refers to the signal ratio). A digest of the protocol:
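THP-1 cells (3000/well) exposed to compounds 17 hrs at 37 C. Secreted TNF-alpha detected by HTRF with cryptate- and XL665-labeled anti-TNF-alpha antibodies after 3 hr at room temperature.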

The target in assay [8] is Peroxisome proliferator-activated receptor alpha (Homo sapiens) (UniProt Q07869). The experiment in a line: qHTS assay for small molecule agonists of the peroxisome proliferator-activated receptor alpha (PPARalpha) signaling pathway (AID 651778). Note: potency is the fitted concentration of half-maximal effect. The note with it: PathHunter PPARalpha complementation, chemiluminescence, 6 h; max response: hits give high values. The essentials: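 Chemiluminescence from complemented enzyme reported PPARalpha activation in cells after 6 hr of compound treatment at 37 C. The detection reagent was incubated for 60 min at room temperature, and compounds were scored as agonists.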

The nature of assay [9]: S16 Schwann cell viability assay (CellTiter-Glo assay) (AID 624031).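 Note: cellular ATP luminescence as a viability measure; series mostly up to about 58 µM; nearly all actives have a fitted effect of over 70% in size.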 The essentials:
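Native S16 rat Schwann cells, 500-750 cells/well in DMEM with 10% FBS, dosed with compound after overnight culture and incubated 24h at 37 degree Celsius/5% CO2. Viability by CellTiter-Glo luminescence; % activity normalized to no-cell wells and DMSO-treated cells.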

Assay [10] in a line: S16 Schwann cell PMP22 intronic element firefly luciferase assay (AID 624032). Note: series mostly up to about 58 µM; nearly all actives have a fitted effect of over 30% in size. The essentials: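 Luciferase reporter of PMP22 intronic-element expression in stably transfected S16 rat Schwann cells, read by ONE-Glo luminescence after 24 h compound exposure at 37 C. Activity scaled between DMSO (0%) and positive-control PTC124; concentration-effect curves quality-classified.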

A short description of assay [11]: S16 Schwann cell PMP22 intronic element beta-lactamase assay (AID 624044; calls by dose curve; note: nearly all actives have a fitted effect of over 15% in size). A digest of the protocol: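 Rat S16 Schwann cells with beta-Lac driven by a PMP22 intronic element, compound-treated 24 h at 37 °C. LiveBLAzer FRET B/G read: 460 nm normalized to potassium clavulanate vs DMSO; 535 nm FRET as viability; concentration-effect curves classified.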
Assay [12] deals with Glutaminase kidney isoform, mitochondrial (Homo sapiens) (UniProt O94925). As to the kind of experiment: qHTS for Inhibitors of Glutaminase (GLS): LOPAC Validation (AID 624146).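 Note: glutamate product detected by oxidase and peroxidase coupled Amplex red fluorescence gain; series mostly up to about 46 µM; nearly all actives have a fitted effect of over 60% in size.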 A digest of the protocol:
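hKGA; 45 mM KH2PO4 pH 8.2 + 0.02% Tween-20; cpd via pin tool; 1 mM Gln soln; GluOx/HRP/Amplex Red; RT 30 min; fluor. t0 & final.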

The target in assay [13] is Glucagon-like peptide 1 receptor (Homo sapiens) (UniProt P43220). As to the kind of experiment: qHTS of GLP-1 Receptor Agonists: LOPAC Validation (AID 624148).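 Note: luminescence from a luciferase reporter switched on by cAMP; higher luminescence signal means agonism.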 The essentials: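 Agonism scored as increased luciferase luminescence driven by cAMP in HEK293 clones carrying GLP-1R. Cells settled 12 hours, received compound for 4-6 hr at 37 deg C, 5% CO2, and were read after 12 min detection reagent at RT.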

The nature of assay [14]: qHTS of Nrf2 Activators: LOPAC Validation (AID 624149). A digest of the protocol:
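AREc32_Fluc cells, 1000/well in OPTI-MEM with 5% FBS, grown overnight, then exposed to compounds for 24 hr at 37 deg C, 5% CO2. ARE-driven firefly luciferase read by Steady-Glo luminescence after 30 min at RT.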

Assay [15] in a line: HTS Assay for Allosteric Antagonists of the Human D2 Dopamine Receptor: Hit Validation in HTRF (AID 624455).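 Note: stable D1 dopamine receptor cell line scored for blocking the D1 response.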 The essentials: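 Hit validation in cells stably expressing the D1 dopamine receptor, run in HTRF format. Compounds were tested for their ability to inhibit the D1-mediated response.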
Background: TR-FRET usually uses a lanthanide donor and a delayed reading to cut background.

Several values for one entry are separate records, joined by “and”; a condition that tells them apart may be missing. Identical values can stand only once. Unmarked numbers belong to inactive results. Records with an inconclusive call do not appear. Where a call stands in place of a potency, no number is given. Activity calls are given as the source filed them. Unless noted, calls come from the whole dose curve; as a rule, active = well fitted curve in the direction sought with a large enough effect; inconclusive = small, poorly fitted or top-dose-only effect, or another doubt; inactive = no such curve, though single readings can be large; an effect the other way counts as inactive or inconclusive. Where a SMILES comes first, the peptide text is derived from it. Bridges are numbered along the chain shown (N, C = ends).

Voltage-gated inwardly rectifying potassium channel KCNH2 (Homo sapiens), sequence (Q12809 whole entry, looked up): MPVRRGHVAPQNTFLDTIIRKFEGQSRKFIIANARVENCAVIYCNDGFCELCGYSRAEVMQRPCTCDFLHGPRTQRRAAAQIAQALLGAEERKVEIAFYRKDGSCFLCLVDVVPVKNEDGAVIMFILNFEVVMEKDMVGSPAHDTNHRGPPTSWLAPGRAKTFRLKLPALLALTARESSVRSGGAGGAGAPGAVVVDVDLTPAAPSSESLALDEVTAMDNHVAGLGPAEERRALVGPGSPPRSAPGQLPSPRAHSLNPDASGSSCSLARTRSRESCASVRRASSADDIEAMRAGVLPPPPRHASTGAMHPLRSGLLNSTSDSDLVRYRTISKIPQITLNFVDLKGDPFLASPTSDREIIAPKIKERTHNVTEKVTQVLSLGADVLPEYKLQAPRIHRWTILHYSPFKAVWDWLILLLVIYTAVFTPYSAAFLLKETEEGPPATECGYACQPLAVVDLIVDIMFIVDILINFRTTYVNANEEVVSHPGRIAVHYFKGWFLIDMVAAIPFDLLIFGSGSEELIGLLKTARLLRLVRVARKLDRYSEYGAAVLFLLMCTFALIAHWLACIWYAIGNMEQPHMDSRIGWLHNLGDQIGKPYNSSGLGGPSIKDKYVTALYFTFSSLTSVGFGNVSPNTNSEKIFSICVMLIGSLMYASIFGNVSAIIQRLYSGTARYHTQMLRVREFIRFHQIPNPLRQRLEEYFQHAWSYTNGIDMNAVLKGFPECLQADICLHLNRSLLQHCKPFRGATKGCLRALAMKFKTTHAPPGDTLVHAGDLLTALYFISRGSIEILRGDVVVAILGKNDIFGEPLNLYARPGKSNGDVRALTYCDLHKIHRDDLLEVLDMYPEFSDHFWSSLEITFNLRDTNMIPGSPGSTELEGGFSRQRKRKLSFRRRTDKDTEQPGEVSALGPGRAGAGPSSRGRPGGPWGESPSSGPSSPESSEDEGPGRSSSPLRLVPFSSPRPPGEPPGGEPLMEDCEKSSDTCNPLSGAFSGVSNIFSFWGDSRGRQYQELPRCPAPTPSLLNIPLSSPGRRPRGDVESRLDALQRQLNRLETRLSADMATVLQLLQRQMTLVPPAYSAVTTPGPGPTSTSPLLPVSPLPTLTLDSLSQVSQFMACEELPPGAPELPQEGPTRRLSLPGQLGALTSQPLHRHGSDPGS
Luciferin 4-monooxygenase (Photinus pyralis), sequence (P08659 whole entry, looked up): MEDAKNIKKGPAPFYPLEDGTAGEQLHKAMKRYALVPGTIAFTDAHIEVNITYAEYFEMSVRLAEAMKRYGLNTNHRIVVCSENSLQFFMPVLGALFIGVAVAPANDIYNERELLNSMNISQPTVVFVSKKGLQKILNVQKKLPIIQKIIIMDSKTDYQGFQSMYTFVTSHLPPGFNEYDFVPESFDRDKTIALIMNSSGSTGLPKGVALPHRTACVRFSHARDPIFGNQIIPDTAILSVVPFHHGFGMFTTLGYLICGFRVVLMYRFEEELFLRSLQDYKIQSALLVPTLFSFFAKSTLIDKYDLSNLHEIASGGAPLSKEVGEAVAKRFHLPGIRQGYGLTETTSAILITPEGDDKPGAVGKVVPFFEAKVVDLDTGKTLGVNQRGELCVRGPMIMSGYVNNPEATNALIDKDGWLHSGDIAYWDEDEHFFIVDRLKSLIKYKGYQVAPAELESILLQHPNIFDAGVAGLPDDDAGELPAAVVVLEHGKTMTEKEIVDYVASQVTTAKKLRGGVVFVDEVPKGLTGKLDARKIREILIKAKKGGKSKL
Peroxisome proliferator-activated receptor alpha (Homo sapiens), sequence (Q07869 whole entry, looked up): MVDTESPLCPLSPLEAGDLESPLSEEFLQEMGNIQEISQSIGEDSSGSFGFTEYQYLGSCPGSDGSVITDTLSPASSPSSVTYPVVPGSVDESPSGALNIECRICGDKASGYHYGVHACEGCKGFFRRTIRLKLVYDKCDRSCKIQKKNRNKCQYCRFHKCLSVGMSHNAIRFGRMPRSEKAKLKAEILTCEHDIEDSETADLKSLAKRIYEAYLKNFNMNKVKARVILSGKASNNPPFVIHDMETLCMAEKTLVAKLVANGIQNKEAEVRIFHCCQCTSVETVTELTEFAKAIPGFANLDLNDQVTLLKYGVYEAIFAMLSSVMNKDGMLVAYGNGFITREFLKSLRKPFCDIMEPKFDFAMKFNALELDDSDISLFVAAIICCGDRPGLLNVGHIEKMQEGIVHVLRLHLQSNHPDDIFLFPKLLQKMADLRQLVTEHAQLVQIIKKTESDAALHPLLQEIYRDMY
Tumor necrosis factor (Homo sapiens), sequence (P01375 whole entry, looked up): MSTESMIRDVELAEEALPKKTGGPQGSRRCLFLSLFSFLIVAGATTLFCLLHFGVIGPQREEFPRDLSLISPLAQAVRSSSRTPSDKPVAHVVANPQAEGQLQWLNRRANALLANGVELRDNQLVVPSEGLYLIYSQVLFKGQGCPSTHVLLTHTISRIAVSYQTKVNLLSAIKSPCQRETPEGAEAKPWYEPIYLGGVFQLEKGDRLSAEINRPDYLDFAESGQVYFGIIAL
Glucagon-like peptide 1 receptor (Homo sapiens), sequence (P43220 whole entry, looked up): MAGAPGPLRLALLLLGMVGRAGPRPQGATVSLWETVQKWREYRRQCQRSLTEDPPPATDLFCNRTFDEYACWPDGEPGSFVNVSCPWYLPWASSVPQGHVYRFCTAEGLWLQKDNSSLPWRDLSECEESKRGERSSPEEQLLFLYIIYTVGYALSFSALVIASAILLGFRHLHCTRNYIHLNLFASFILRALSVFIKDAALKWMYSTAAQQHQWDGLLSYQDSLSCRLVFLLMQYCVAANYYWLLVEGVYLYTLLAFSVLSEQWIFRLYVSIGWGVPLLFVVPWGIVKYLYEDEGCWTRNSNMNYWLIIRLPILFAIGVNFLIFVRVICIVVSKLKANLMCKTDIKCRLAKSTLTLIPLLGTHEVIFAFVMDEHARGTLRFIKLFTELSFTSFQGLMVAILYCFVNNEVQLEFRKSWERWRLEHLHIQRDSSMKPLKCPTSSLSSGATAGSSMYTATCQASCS
Glutaminase kidney isoform, mitochondrial (Homo sapiens), sequence (O94925 whole entry, looked up, canonical isoform): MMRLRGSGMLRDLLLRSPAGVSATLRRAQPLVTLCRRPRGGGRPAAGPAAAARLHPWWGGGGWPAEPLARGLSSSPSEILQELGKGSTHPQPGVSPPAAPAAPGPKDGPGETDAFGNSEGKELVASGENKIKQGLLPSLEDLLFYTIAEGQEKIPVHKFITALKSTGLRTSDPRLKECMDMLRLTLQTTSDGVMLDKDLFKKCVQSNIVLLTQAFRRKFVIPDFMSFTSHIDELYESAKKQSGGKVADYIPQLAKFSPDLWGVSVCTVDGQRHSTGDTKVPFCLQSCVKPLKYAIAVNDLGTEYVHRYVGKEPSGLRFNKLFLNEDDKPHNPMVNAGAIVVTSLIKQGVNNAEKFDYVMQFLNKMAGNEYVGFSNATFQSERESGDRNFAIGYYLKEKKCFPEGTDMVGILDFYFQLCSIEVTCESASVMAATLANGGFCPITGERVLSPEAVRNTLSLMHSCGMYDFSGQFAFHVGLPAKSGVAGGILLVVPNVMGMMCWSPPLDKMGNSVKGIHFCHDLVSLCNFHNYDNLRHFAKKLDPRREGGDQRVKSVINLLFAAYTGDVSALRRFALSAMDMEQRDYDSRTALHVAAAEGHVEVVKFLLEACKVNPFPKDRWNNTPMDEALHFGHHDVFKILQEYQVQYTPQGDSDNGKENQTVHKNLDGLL
Thyroid hormone receptor beta (Homo sapiens), sequence (P10828 whole entry, looked up): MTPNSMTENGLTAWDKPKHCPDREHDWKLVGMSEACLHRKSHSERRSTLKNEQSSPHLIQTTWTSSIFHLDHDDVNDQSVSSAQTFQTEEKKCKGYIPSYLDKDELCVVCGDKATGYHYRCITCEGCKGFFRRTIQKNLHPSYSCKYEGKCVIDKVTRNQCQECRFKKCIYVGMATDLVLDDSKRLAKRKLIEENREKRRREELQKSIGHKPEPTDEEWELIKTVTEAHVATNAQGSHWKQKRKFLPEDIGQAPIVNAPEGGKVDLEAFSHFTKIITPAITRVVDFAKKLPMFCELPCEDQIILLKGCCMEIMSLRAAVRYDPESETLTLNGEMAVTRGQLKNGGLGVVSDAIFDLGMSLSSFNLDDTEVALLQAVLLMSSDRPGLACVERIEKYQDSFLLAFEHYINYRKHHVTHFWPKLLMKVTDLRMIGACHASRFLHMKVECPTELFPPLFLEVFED

Take `CCCCCCCCCC(=O)O`: the activity change % (negative = inhibition) in assay [1] is 17.7%. The outcome in [2] and in assay [7] was inactive. The Potency entry in assay [3] and in assay [4] was “inactive” each time. Also, the activation in assay [5] is -0.571% and 9.23%; in assay [6] it was -1.38% and -1.03%. Further, the max response in [8] was 5.25% and -0.468%.
Turning to `C[N+](C)(CCCCCC[N+](C)(C)C1c2ccccc2-c2ccccc21)C1c2ccccc2-c2ccccc21`, the Potency result in assay [3] is “inactive”.
`NCCCC(=O)O`: the compound was classed as inactive in [2], in assay [11], in assay [12], in [13], in assay [14] and in [15]. Besides, the Potency entry in [3], in assay [9] and in assay [10] was “inactive” in each case.
For `O=C(Cn1cnnn1)N[C@@H]1C(=O)N2C(C(=O)O)=C(CSc3nncs3)CS[C@H]12`, the Potency result in assay [3] was “inactive”.
For the compound `CCN(CC)CCOC(=O)c1ccc(N)cc1Cl`, the Potency entry in [3] was “inactive”.
On the same count and under the same terms, the result for `CCOC(=O)[C@H](CCc1ccccc1)N[C@H]1CCCN2CCC[C@@H](C(=O)O)N2C1=O` reads “inactive”.
On to `CCCCCCCC/C=C\CCCCCCCC(=O)OC[C@@H](O)[C@H]1OC[C@H](O)[C@H]1O`, for which the Potency entry in assay [3] and in assay [4] was “inactive” in each case. Also, the activation is 1.59% in assay [5] and 0.379% in assay [6]. Besides, in assay [8], the Potency was 39.8 µM (active).
Take `Cc1c(O)cc2c(c1C)O[C@](C)(CCC[C@H](C)CCC[C@H](C)CCCC(C)C)CC2`: the Potency result in assay [3] is “inactive”.
Consider `CCCCc1cc2c(=O)c(C(=O)OC)c[nH]c2cc1OCc1ccccc1`, for which, in [3], the Potency entry was “inactive”.
On the same count and under the same terms, the result for `CN(C)CCOc1ccccc1Cc1ccccc1` (tested in a mixture with another compound) reads “inactive”; that for `NCCCC[C@H](NC(=O)[C@@H]1CCCN1C(=O)[C@@H]1CSSC[C@H](NC(=O)CNC(=O)CNC(=O)CN)C(=O)N[C@@H](Cc2ccc(O)cc2)C(=O)N[C@@H](Cc2ccccc2)C(=O)N[C@@H](CCC(N)=O)C(=O)N[C@@H](CC(N)=O)C(=O)N1)C(=O)NCC(N)=O` (H-GGGCYFQNCPKG-NH2; disulfide 4-9), “inactive”.
The same measure, in the same setting: the same measure for `COc1ccc(C(=O)Nc2ccccc2CCC2CCCCN2C)cc1` (centres undefined): “inactive”.
The same measure, in the same setting: the result for `CCCCC(=O)O` reads “inactive”.
For `Nc1c(CC(=O)O)cccc1C(=O)c1ccccc1`, in [3], the Potency result is “inactive”.
Same read-out and setting: the result for `NC(=O)C[C@@H](N)C(=O)O` reads “inactive”.
